Results: PubChem BioAssay (NCI)
This is part of a sample that, as a whole, favours compounds with a hit. Of some 79,000 tested, about 15% had one in any assay. Calls of active or inactive are those of the source. No stated cut-off is given here; in the data, active means growth inhibition above about 70%; inactive means the rest.

Tests used:
[1] = NCI Yeast Anticancer Drug Screen. Data for the rad52 strain (AID 147);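 further: 0% = growth of vehicle-treated control cultures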; details: S. cerevisiae rad52 mutant growth inhibition, stronger effect = higher value
Summary of the method: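 Here a repair-compromised yeast strain receives each compound; its growth is then quantified and normalised to vehicle-only controls.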

[2] = NCI Yeast Anticancer Drug Screen. Data for the wt1 strain (AID 149);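 further: 0% = growth of vehicle-treated wt1 cultures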; details: S. cerevisiae wt1 strain (SPY 50644) growth inhibition, stronger effect = higher value
Summary of the method: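 Readout: yeast growth inhibition, normalised to vehicle controls, in the wt1 strain exposed to test compounds.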

[3] = NCI Yeast Anticancer Drug Screen. Data for the rad50EPP+ strain (AID 151);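 further: 0% = growth of vehicle-treated control cultures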; details: S. cerevisiae rad50 mutant strain, stronger effect = higher value
Summary of the method: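 Read-out is yeast growth inhibition relative to vehicle; cells used were the rad50EPP+ strain.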

[4] = NCI Yeast Anticancer Drug Screen. Data for the mgt1 strain (AID 153); details: S. cerevisiae mgt1 mutant growth inhibition, stronger effect = higher value
Summary of the method: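 Measured: inhibition of mgt1 yeast growth by compound, normalized to vehicle-treated cultures.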

[5] = NCI Yeast Anticancer Drug Screen. Data for the rad50 strain (AID 155);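 further: 0% = growth of vehicle-only cultures of the same strain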; details: S. cerevisiae rad50 strain growth inhibition, stronger effect = higher value
Summary of the method: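 Compounds were tested on a yeast strain with an engineered DNA damage repair alteration; the reported value is growth inhibition normalised to vehicle treatment.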

[6] = NCI Yeast Anticancer Drug Screen. Data for the mec2-1 strain (AID 157); details: S. cerevisiae mec2-1 strain, stronger effect = higher value
Summary of the method: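 Using mec2-1 yeast: add compound, measure growth, express inhibition versus vehicle-treated cultures.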

[7] = NCI Yeast Anticancer Drug Screen. Data for the rad14 strain (AID 159);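 further: 0% = growth of vehicle-treated control cultures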; details: S. cerevisiae rad14 strain growth inhibition, stronger effect = higher value
Summary of the method: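 Compound-treated yeast with a defined DNA-repair lesion; growth inhibition normalised to vehicle-treated cultures.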

[8] = NCI Yeast Anticancer Drug Screen. Data for the sgs1 mgt1 strain (AID 161);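 further: 0% = growth of cultures given vehicle only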; details: S. cerevisiae sgs1 mgt1 strain, stronger effect = higher value
Summary of the method: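 Compounds are added to genetically altered yeast, and growth is compared with cultures given vehicle alone to give percent inhibition.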

[9] = NCI Yeast Anticancer Drug Screen. Data for the CLN2oe strain (AID 163);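 further: 0% = growth of vehicle-only control cultures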; details: S. cerevisiae CLN2oe strain, stronger effect = higher value
Summary of the method: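 Whole-cell yeast growth assay. A strain engineered for altered cell-cycle control received compound, and inhibition relative to vehicle-treated cultures was recorded.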

[10] = NCI Yeast Anticancer Drug Screen. Data for the cln2 rad14 strain (AID 165);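 further: 0% = growth equal to vehicle treated cultures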; details: S. cerevisiae cln2 rad14 strain, stronger effect = higher value
Summary of the method: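 Yeast strain cln2 rad14, bearing defects in cell cycle control and DNA repair, serves as the test system; values reflect growth inhibition compared with vehicle.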

[11] = NCI Yeast Anticancer Drug Screen. Data for the bub3 strain (AID 167); details: S. cerevisiae bub3 mutant strain, stronger effect = higher value
Summary of the method: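 Growth of a checkpoint-deficient yeast mutant is measured after compound exposure. Values represent inhibition relative to vehicle.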

[12] = NCI Yeast Anticancer Drug Screen. Data for the wt2 strain (AID 169);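 further: 0% = growth of vehicle-treated yeast cultures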; details: S. cerevisiae wt2 strain growth inhibition, stronger effect = higher value
Summary of the method: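 Treated yeast vs. vehicle-treated yeast: growth inhibition determined.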

[13] = NCI Yeast Anticancer Drug Screen. Data for the mlh1 strain (AID 171);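 further: 0% = growth of vehicle-treated control cultures of the same strain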; details: S. cerevisiae mlh1 strain growth inhibition, stronger effect = higher value
Summary of the method: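 A yeast strain with a defined genetic lesion serves as the test organism. Cultures receive compound or vehicle, and growth is measured.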

[14] = NCI Yeast Anticancer Drug Screen. Data for the sgs1 strain (AID 173);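 further: 0% = growth of vehicle-only control cultures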; details: S. cerevisiae sgs1 mutant, stronger effect = higher value
Summary of the method: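 A genetically defined yeast mutant is incubated with the test compound, and its growth is compared to that of the same strain given vehicle.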

[15] = NCI Yeast Anticancer Drug Screen. Data for the mlh1 rad18 strain (AID 175); details: S. cerevisiae mlh1 rad18 strain growth inhibition, stronger effect = higher value
Summary of the method: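 Steps: expose repair-defective yeast to compound; measure growth; express inhibition against vehicle-treated controls.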

[16] = NCI Yeast Anticancer Drug Screen. Data for the rad18 strain (AID 177); details: S. cerevisiae rad18 mutant growth inhibition, stronger effect = higher value
Summary of the method: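 Measured value is growth inhibition of a yeast strain bearing a DNA repair alteration, referenced to vehicle-treated cells.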

[17] = at 5.0 µM (retest, dose inferred, filed as 0.5)
[18] = at 50.0 µM (retest, dose inferred, filed as 5.0)

Measured: growth inhibition

CCC(C)NC1=NCC(C)S1 (stereo unspecified)
active: [11]; [18] 98%
inactive: [1]; at 1.2 µM -9% | [1]; at 3.7 µM -12% | [1]; at 11.0 µM -12% | [1]; at 33.0 µM -29% | [1]; at 100.0 µM -17% | [2]; at 1.2 µM -22% | [2]; at 3.7 µM -14% | [2]; at 11.0 µM -24% | [2]; at 33.0 µM -34% | [2]; at 100.0 µM -28% | [3]; at 1.2 µM -40% | [3]; at 3.7 µM -38% | [3]; at 11.0 µM -27% | [3]; at 33.0 µM -37% | [3]; at 100.0 µM -75% | [4]; at 1.2 µM -18% | [4]; at 3.7 µM -15% | [4]; at 11.0 µM -13% | [4]; at 33.0 µM -19% | [4]; at 100.0 µM -25% | [5]; at 1.2 µM -29% | [5]; at 3.7 µM -20% | [5]; [17] 44% | [5]; at 11.0 µM -32% | [5]; at 33.0 µM -34% | [5]; [18] 41% | [5]; at 50.0 µM 64.1% | [5]; at 100.0 µM -33% | [6]; at 1.2 µM -40% | [6]; at 3.7 µM -48% | [6]; [17] 42% | [6]; at 11.0 µM -63% | [6]; at 33.0 µM -51% | [6]; [18] 36% | [6]; at 50.0 µM 28.9% | [6]; at 100.0 µM -39% | [7]; at 1.2 µM -17% | [7]; at 3.7 µM -15% | [7]; at 11.0 µM -22% | [7]; at 33.0 µM -21% | [7]; at 100.0 µM -25% | [8]; [17] -9% | [8]; [18] 30% | [8]; at 50.0 µM 58.2% | [9]; at 1.2 µM -5% | [9]; at 3.7 µM 1% | [9]; at 11.0 µM -9% | [9]; at 33.0 µM 0% | [9]; at 100.0 µM -8% | [10]; [17] 44% | [10]; [18] 49% | [10]; at 50.0 µM 65.7% | [11]; at 1.2 µM -6% | [11]; at 3.7 µM -9% | [11]; [17] 19% | [11]; at 11.0 µM -8% | [11]; at 33.0 µM -16% | [11]; at 50.0 µM 57.7% | [11]; at 100.0 µM -17% | [12]; at 1.2 µM -20% | [12]; at 3.7 µM -21% | [12]; at 11.0 µM -28% | [12]; at 33.0 µM -26% | [12]; at 100.0 µM -22% | [13]; at 1.2 µM -27% | [13]; at 3.7 µM -27% | [13]; at 11.0 µM -22% | [13]; at 33.0 µM -36% | [13]; at 100.0 µM -42% | [14]; at 1.2 µM -26% | [14]; at 3.7 µM -21% | [14]; at 11.0 µM -16% | [14]; at 33.0 µM -38% | [14]; at 100.0 µM -29% | [15]; [17] 47% | [15]; [18] 27% | [15]; at 50.0 µM 62.6% | [16]; at 1.2 µM -12% | [16]; at 3.7 µM 0% | [16]; at 11.0 µM -6% | [16]; at 33.0 µM -26% | [16]; at 100.0 µM -32%

O=C1NC(SSC2=NNC3(C(=O)N2)c2ccccc2-c2ccccc23)=NNC12c1ccccc1-c1ccccc12
inactive: [1]; at 1.2 µM 2% | [1]; at 3.7 µM -1% | [1]; at 11.0 µM 1% | [1]; at 33.0 µM 8% | [1]; at 100.0 µM 33% | [2]; at 1.2 µM 0% | [2]; at 3.7 µM 0% | [2]; at 11.0 µM 0% | [2]; at 33.0 µM 1% | [2]; at 100.0 µM 5% | [3]; at 1.2 µM 8% | [3]; at 3.7 µM 9% | [3]; at 11.0 µM 20% | [3]; at 33.0 µM 43% | [3]; at 100.0 µM 63% | [4]; at 1.2 µM 1% | [4]; at 3.7 µM 0% | [4]; at 11.0 µM 0% | [4]; at 33.0 µM -10% | [4]; at 100.0 µM 7% | [5]; at 1.2 µM -1% | [5]; at 3.7 µM 7% | [5]; [17] -4% | [5]; at 11.0 µM -13% | [5]; at 33.0 µM 18% | [5]; [18] 53% | [5]; at 100.0 µM 37% | [6]; at 1.2 µM 1% | [6]; at 3.7 µM 2% | [6]; [17] -11% | [6]; at 11.0 µM 3% | [6]; at 33.0 µM 7% | [6]; [18] 10% | [6]; at 100.0 µM 13% | [7]; at 1.2 µM -1% | [7]; at 3.7 µM -4% | [7]; at 11.0 µM -1% | [7]; at 33.0 µM 2% | [7]; at 100.0 µM 8% | [8]; [17] -7% | [8]; [18] -23% | [9]; at 1.2 µM 4% | [9]; at 3.7 µM 1% | [9]; at 11.0 µM 1% | [9]; at 33.0 µM 5% | [9]; at 100.0 µM 2% | [10]; [17] 0% | [10]; [18] -14% | [10]; at 50.0 µM 51.8% | [11]; at 1.2 µM 4% | [11]; at 3.7 µM 6% | [11]; [17] 10% | [11]; at 11.0 µM 7% | [11]; at 33.0 µM 12% | [11]; [18] 25% | [11]; at 100.0 µM 12% | [12]; at 1.2 µM -1% | [12]; at 3.7 µM -3% | [12]; at 11.0 µM -3% | [12]; at 33.0 µM 0% | [12]; at 100.0 µM 5% | [13]; at 1.2 µM 3% | [13]; at 3.7 µM 1% | [13]; at 11.0 µM 2% | [13]; at 33.0 µM 8% | [13]; at 100.0 µM 17% | [14]; at 1.2 µM -4% | [14]; at 3.7 µM -1% | [14]; at 11.0 µM -6% | [14]; at 33.0 µM 1% | [14]; at 100.0 µM 11% | [15]; [17] -11% | [15]; [18] -7% | [16]; at 1.2 µM 0% | [16]; at 3.7 µM 3% | [16]; at 11.0 µM 5% | [16]; at 33.0 µM 5% | [16]; at 100.0 µM 9%
active: [5]; at 50.0 µM 96.2% | [6]; at 50.0 µM 80% | [8]; at 50.0 µM 80.5% | [11]; at 50.0 µM 86.5% | [15]; at 50.0 µM 96.2%
